Source: PubChem BioAssay
Shown are actives, neighbours in structure and some others; about 20% of the full set was active somewhere.
Pf growth 96h: inhibits malaria parasite growth, 96 h; 320,000 tested, 6.9% active; P. falciparum luciferase reporter growth, 96 h; Potency, µM (titrated, usually from 28.7 µM), inactives show at the highest dose activity change, negative = inhibition, actives largely listed as inhibitors; further: potency means the concentration at half of the fitted maximal effect; on the % scale 0 is the no-effect control and ±100 the full control effect
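Parasite growth measured via integrated firefly luciferase reporter in P. falciparum. Infected erythrocytes at 2% hematocrit, 0.05% parasitemia final were treated 96 hours at 37 C under 5% CO2, and luminescence was read.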
HCMV antiviral: inhibitors of human cytomegalovirus; activity change, negative = inhibition, % at 57.5 µM; HFF cells, HCMV-luciferase reporter, 72 h; active compounds read low; 410,000 tested, 4.5% active; in the data active means activity change below about -60%; inconclusive means no clear call, values can overlap the other calls; inactive means above about -39%; further: on the % scale 0 is the no-effect control and ±100 the full control effect
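Compounds were evaluated in HFFs infected with an HCMV luciferase reporter virus (MOI 1 PFU/cell). Luciferase in lysates collected 72 h post infection served as the replication measure.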
Shiga inhibitor: blocks Shiga toxin action in Vero cells. Vero cells, Shiga toxin protein synthesis inhibition reporter. 290,000 tested, 9.2% active. inhibition, % at 38.7 µM. AID 2315; in the data active means inhibition mostly above about 28%, no sharp cut-off; inactive means mostly below about 43%; further: 0% is about no effect
Cycloheximide cs: counter-screen for Shiga toxin inhibitors: cycloheximide protein synthesis inhibition; cell reporter, cycloheximide protein synthesis inhibition counterscreen; max response, %; 300,000 tested, 12% active; AID 2314; in the data active means max response mostly above about 13%, no sharp cut-off; inactive means mostly below about 14%; further: read at 38.3 µM for the half of the compounds with a filed dose; 0% is about no effect
Pf growth 48h: P. falciparum growth inhibition at 48 hours (one generation); P. falciparum luciferase growth in erythrocytes, 48 h; Potency, µM (doses to about 28.7 µM), for the others: at the top dose activity change, negative = inhibition, most hits filed as inhibitors; 310,000 tested, 5.9% active; further: potency means the concentration at half of the fitted maximal effect; on the % scale 0 is the no-effect control and ±100 the full control effect
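Erythrocytes infected with P. falciparum carrying an integrated firefly luciferase reporter (2% hematocrit, 0.1% parasitemia final) were exposed to compounds in RPMI 1640 with 0.5% Albumax at 37 C, 5% CO2. Growth inhibition was scored as reduced luminescence.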
An asterisk follows results filed as active; [ ] = remark or other dose. Unless noted, the call rests on the fitted dose curve; in most records, active means well fitted inhibition curve with a large enough effect; inconclusive means small, poorly fitted or top-dose-only effect, or another doubt; inactive means no such curve, though single readings can be large or run the other way.

Screening COc1ccc(NC(=S)Nc2ccccc2)c(OC)c1 returned Pf growth 96h 49.3%, HCMV antiviral -8.7, Shiga inhibitor 7.7, Cycloheximide cs 15.7 and Pf growth 48h -26.2%.
`NC(=O)C1(N2CCCCC2)CCN(C(=S)Nc2ccc(F)c(Cl)c2)CC1` gave Pf growth 96h inconclusive, HCMV antiviral -4.3, Shiga inhibitor 8.7, Cycloheximide cs 1.3 and Pf growth 48h 32.0%.
`COc1ccc(CCN2CC(C(=O)N3CCSCC3)CCC2=O)cc1` (configuration not stated) gave Pf growth 96h inconclusive, HCMV antiviral -22.5, Shiga inhibitor -9.2, Cycloheximide cs -0.8 and Pf growth 48h 15.1%.
For Cc1ccc(OCC(=O)N2CCN(c3nnc(-c4ccccc4)c4ccccc34)CC2)cc1 the results were Pf growth 96h -38.5%, HCMV antiviral -83.3*, Shiga inhibitor -8.0 and Cycloheximide cs -2.6.
For CCOc1ccc(-n2c(=O)c3c(C)c(C)sc3n(CC(=O)N3CCC(C)CC3)c2=O)cc1 the results were HCMV antiviral -14.6.
Screening COc1cccc(C=Nc2ccccc2C(=O)Nc2nccs2)c1OC returned Pf growth 96h 131.1%, HCMV antiviral 44.8, Shiga inhibitor -5.8 and Cycloheximide cs 6.1.
COc1cc(OC)c2ccc(=O)oc2c1C(CC(=O)N1CCN(c2ccccc2)CC1)c1ccc2c(c1)OCO2 (configuration not stated) was read as Pf growth 96h 13.1µM*, HCMV antiviral 12.0, Shiga inhibitor -4.3, Cycloheximide cs 8.7 and Pf growth 48h 11.7µM*.
`CC(C)(C)c1ccc(-c2n[nH]c(=S)n2C2CCCC2)cc1` gave Pf growth 96h 46.6%, HCMV antiviral -90.9*, Shiga inhibitor -13.4 and Cycloheximide cs -2.6.
COc1ccc(NS(=O)(=O)c2cccc(-c3nnc(-c4ccccc4)o3)c2)cc1 was read as Pf growth 96h inconclusive, HCMV antiviral -19.8, Shiga inhibitor 56.6*, Cycloheximide cs 14.8* and Pf growth 48h inconclusive.
`Cc1cc(C)c(S(=O)(=O)N(CC(=O)N2CCCC2)C2CCCCC2)c(C)c1` gave HCMV antiviral inconclusive, Shiga inhibitor 20.1, Cycloheximide cs -1.2 and Pf growth 48h inconclusive.
For CC(=O)c1c(C)[nH]c(C(=O)OCC(=O)NCc2ccc3c(c2)OCO3)c1C the results were Pf growth 96h inconclusive, HCMV antiviral -10.3 and Pf growth 48h -23.9%.
`O=C(CSc1ncnc2nc[nH]c12)c1ccc(Cl)cc1` gave Pf growth 96h 35.7%, HCMV antiviral 136.4, Shiga inhibitor 25.5*, Cycloheximide cs 10.7* and Pf growth 48h 2.9%.
CCC(NC(=O)c1cc(COc2cncc(Cl)c2)on1)c1ccc(C)cc1 (configuration not stated) was read as Pf growth 96h 5.22µM*, HCMV antiviral -99.2*, Shiga inhibitor 17.1, Cycloheximide cs -1.5 and Pf growth 48h 52.8%.
Screening COC(=O)CCc1ccc(O)cc1 returned Pf growth 96h 31.6%, HCMV antiviral 31.5, Shiga inhibitor -4.9, Cycloheximide cs -2.3 and Pf growth 48h 22.8%.
Screening O=C(/C=C/c1ccccc1Cl)NNC(=O)c1cccs1 returned Pf growth 96h 17.8%, HCMV antiviral -0.6, Shiga inhibitor 46.2, Cycloheximide cs 32.0* and Pf growth 48h 1.3%.
Screening CCN(CC)CCN1C(=O)C(=O)/C(=C(/O)c2cccc(OC)c2)C1c1ccccn1 (configuration not stated) returned Pf growth 96h 11.7µM*, HCMV antiviral 22.7, Shiga inhibitor 49.5, Cycloheximide cs 15.2* and Pf growth 48h inconclusive.
For Cc1ccc(S(=O)(=O)CC(=O)c2cc(C)c(OC(=O)N(C)C)c(C)c2)cc1 the results were Pf growth 96h -1.0%, HCMV antiviral -39.7, Shiga inhibitor 39.7, Cycloheximide cs 18.8 and Pf growth 48h inconclusive.
CN1C(=O)C(Cl)(Cl)C(=O)c2ccccc21 was read as Pf growth 96h 21.3%, Shiga inhibitor 6.0, Cycloheximide cs 17.8* and Pf growth 48h 2.8%.
`Nc1ccc(N(CCO)CCO)cc1` gave Pf growth 96h 33.3%, HCMV antiviral 22.7, Shiga inhibitor -9.2, Cycloheximide cs -2.0 and Pf growth 48h inconclusive.
CS(=O)(=O)N1CCc2cc(C(=O)OCC(=O)c3ccccc3)ccc21 was read as Pf growth 96h -18.7%, HCMV antiviral 35.7, Shiga inhibitor 48.6 and Cycloheximide cs 23.1*.
`O=C(N/N=C\c1ccc(Oc2ccccc2)cc1)c1csnn1` gave Pf growth 96h -12.1%, HCMV antiviral 16.1, Shiga inhibitor 97.2*, Cycloheximide cs 46.5* and Pf growth 48h 67.0%.
Screening COc1ccc(N(C)C(=O)c2oc(=O)c3ccccc3c2-c2ccccc2)c(OC)c1 returned Pf growth 96h inconclusive, HCMV antiviral -33.5, Shiga inhibitor 6.4, Cycloheximide cs -1.7 and Pf growth 48h inconclusive.
`CN(C)S(=O)(=O)c1ccc(N2CCCC2)c(C(=O)OCC(=O)N2CCN(c3ccccc3)CC2)c1` gave Pf growth 96h 13.5%, HCMV antiviral 10.9 and Pf growth 48h 14.7µM*.
Cc1ccc(-c2cc(C(F)F)nc(N3CCOCC3)n2)cc1 was read as Pf growth 96h inconclusive, HCMV antiviral -39.1, Shiga inhibitor 24.0, Cycloheximide cs 0.8 and Pf growth 48h inconclusive.
For Cc1cc(NC(=O)c2cccc(S(=O)(=O)N3CCCCCC3)c2)no1 the results were Pf growth 96h 8.28µM*, HCMV antiviral -27.2, Shiga inhibitor -15.9 and Cycloheximide cs 0.4.
Screening CCCc1cc(=O)[nH]c(SCc2nc(-c3ccc(OC)cc3)no2)n1 returned HCMV antiviral 1.6.
Cc1nnc(NC(=O)CCC(=O)NCc2ccco2)s1 was read as Pf growth 96h 31.5%, HCMV antiviral -2.8, Shiga inhibitor -2.6, Cycloheximide cs -3.8 and Pf growth 48h 23.1%.
`O=C(NC1CC1)c1cccc2c1C(=O)c1ccc(N3CCC(N4CCCCC4)CC3)cc1S2(=O)=O` gave HCMV antiviral -16.7.
For O=C(Cc1csc(-c2cccc(F)c2)n1)Nc1cccc(S(=O)(=O)NC2=NCCC2)c1 the results were HCMV antiviral -8.6.
CCCOC(=O)c1ccc(Oc2coc3c(CN(CC)CC)c(O)ccc3c2=O)cc1 was read as Pf growth 96h 11.7µM*, HCMV antiviral inconclusive, Shiga inhibitor 10.1, Cycloheximide cs -1.5 and Pf growth 48h inconclusive.
Screening CCC(C(=O)OCC(=O)Nc1cc(C)ccc1OC)c1ccccc1 (configuration not stated) returned Pf growth 96h 20.5%, HCMV antiviral -24.9, Shiga inhibitor 32.1, Cycloheximide cs 26.0* and Pf growth 48h 0.0%.
For CCC(C)(C)n1nnnc1C(c1cccs1)N1CCc2ccccc21 (configuration not stated) the results were Pf growth 96h 7.6%[5.75 µM], HCMV antiviral inconclusive, Shiga inhibitor 7.2, Cycloheximide cs -1.0 and Pf growth 48h 9.28µM*.
Screening COC(=O)CSc1nnc(-c2c[nH]c3ccccc23)o1 returned Pf growth 96h inconclusive, HCMV antiviral -10.2, Cycloheximide cs -2.1 and Pf growth 48h 10.8%.
CCOC(CNC(=O)c1ccc2c(c1)ncn2-c1ccccc1OC)OCC was read as Pf growth 96h 5.3%, HCMV antiviral -28.7, Shiga inhibitor -2.9, Cycloheximide cs -2.0 and Pf growth 48h inconclusive.
CSc1ccc(CCNC(=O)CCCn2nc(C)c3sc4ccccc4c3c2=O)cc1 was read as HCMV antiviral -3.8.
